TLR4-MyD88 BLA: inhibitors of human TLR4-MyD88 binding; O00206+Q99836; HeLa CL3-4 TLR4/MyD88 BLA complementation, FRET ratio; inhibition, % at 8.4 µM; 0.18% of 200,000 active; in the data active = inhibition above about 25%;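 note: 0% = vehicle and 100% = reference inhibitor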
Myeloid diff 2: myeloid differentiation induction | ER-HoxA9 myeloid progenitors, lysozyme-GFP differentiation, flow cytometry | calls only at 10 µM | 1% of 360,000 active | AID 624256;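 active = normalized GFP-positive differentiation at or above the plate's own cutoff, the solvent-only control mean plus 3 SD; inconclusive = no clear call, values can overlap the other calls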;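 note: cells exposed to compound for four days before flow analysis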
NOD2-RIPK2 inh: blocks binding of human NOD2 to RIPK2 | inhibition, % at 4.98 µM | 0.38% of 360,000 active | CHO BLA complementation NOD2-RIPK2, CCF4 ratio | AID 624267; in the data active = inhibition above about 21%;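 note: 0% = vehicle only and 100% = reference blocker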
TLR9-MyD88 block: inhibitors of human TLR9-MyD88 binding. Q9NR96+Q99836. CHO BLA complementation TLR9-MyD88, CCF4 FRET ratio. inhibition, % at 4.98 µM. 0.21% of 340,000 active;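 active = inhibition above the mean over all tested compounds plus 3 SD, cut at about 21% in these data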;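 note: 0% = DMSO only wells and 100% = clavulanate BLA inhibitor control wells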
Target sequence (Q99836 whole entry, looked up): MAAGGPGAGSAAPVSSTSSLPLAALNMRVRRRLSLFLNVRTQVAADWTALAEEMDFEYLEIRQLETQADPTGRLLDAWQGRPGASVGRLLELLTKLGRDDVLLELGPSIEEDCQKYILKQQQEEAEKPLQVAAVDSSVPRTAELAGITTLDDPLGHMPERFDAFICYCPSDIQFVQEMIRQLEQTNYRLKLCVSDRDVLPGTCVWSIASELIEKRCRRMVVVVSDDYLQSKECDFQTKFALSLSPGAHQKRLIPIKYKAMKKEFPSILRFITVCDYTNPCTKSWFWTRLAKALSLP
Target sequence (Q9NR96 whole entry, looked up): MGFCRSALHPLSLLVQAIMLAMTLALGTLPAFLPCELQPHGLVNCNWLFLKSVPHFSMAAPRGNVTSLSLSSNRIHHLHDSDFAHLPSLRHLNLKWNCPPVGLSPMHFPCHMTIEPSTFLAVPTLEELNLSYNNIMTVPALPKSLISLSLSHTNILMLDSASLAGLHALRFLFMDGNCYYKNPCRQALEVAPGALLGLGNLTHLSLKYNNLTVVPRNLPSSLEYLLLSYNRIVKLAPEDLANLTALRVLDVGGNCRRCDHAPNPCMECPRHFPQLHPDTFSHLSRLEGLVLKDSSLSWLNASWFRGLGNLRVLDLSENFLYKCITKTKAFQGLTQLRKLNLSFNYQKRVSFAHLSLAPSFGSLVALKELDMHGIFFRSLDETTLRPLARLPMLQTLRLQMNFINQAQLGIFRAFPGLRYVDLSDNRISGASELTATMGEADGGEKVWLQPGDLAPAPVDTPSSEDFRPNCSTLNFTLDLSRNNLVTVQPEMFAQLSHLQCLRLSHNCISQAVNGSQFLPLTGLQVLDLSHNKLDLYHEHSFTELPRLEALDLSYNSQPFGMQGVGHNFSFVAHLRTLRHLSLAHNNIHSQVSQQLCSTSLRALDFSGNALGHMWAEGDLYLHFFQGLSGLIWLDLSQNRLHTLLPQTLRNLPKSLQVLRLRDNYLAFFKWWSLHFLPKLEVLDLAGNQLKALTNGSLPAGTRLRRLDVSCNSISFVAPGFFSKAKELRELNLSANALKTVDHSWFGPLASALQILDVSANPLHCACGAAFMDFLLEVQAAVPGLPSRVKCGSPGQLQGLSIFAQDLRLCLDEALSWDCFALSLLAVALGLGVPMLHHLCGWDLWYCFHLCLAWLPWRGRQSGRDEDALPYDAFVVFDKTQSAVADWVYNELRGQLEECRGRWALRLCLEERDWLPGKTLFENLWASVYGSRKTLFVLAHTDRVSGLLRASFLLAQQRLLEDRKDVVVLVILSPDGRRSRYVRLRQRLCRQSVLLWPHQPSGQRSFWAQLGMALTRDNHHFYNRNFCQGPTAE
* marks the source's active call; other numbers are inactive results; i = inactive; ? = inconclusive; . = no result given; + = active, no number. Hits are enriched below; roughly 1.5% of the tested compounds scored in any of these assays.

SMILES | TLR4-MyD88 BLA | Myeloid diff 2 | NOD2-RIPK2 inh | TLR9-MyD88 block
CC(C)(C)C(=O)Cn1ncc(N2CCOCC2)c(Cl)c1=O | . | i | -1.3 | 1.9
CCCCN(C=O)c1c(CC)nc2ccc(C(=O)NCCc3ccccn3)cn12 | . | i | 4.6 | .
c1ccc(-c2csc3nnc(SCc4ccc5c(c4)OCO5)n23)cc1 | 0.5 | + | -23.7 | -0.6
CCCCCCCCN1C(=O)[C@H](CC(=O)N2CCN(C(=O)c3ccco3)CC2)C[C@@]2(C(=O)OC)CC(C)(C)CC=C12 | . | i | 0.6 | .
O=C(Oc1cc2oc(=O)cc(-c3ccccc3)c2cc1Cl)C1CCCCC1 | 20.1 | i | 28.6* | 17.1
CC(=O)N1CCC(C(=O)N2c3ccccc3N=C(c3ccc4c(c3)OCO4)C2C(=O)Nc2c(C)cccc2C)CC1 (stereo not given) | . | i | 6.7 | .
COc1cc(OC)cc(C(=O)NC(C(=O)O)C23CC4CC(CC(C4)C2)C3)c1 (stereo not given) | 0.5 | i | -8.4 | -4.4
CCOC(=O)n1c2ccccc2c(=O)n1CCO | . | i | -5.3 | .
O=C(COc1ccc([N+](=O)[O-])cc1)Nc1ccc2c(c1)nc1n2CCOC1 | . | + | -1.6 | 1.4
CCCC(=O)NCC(c1cccs1)S(=O)(=O)c1ccc(Cl)cc1 (stereo not given) | . | + | -15.7 | -3.2
Cc1ccccc1Cn1c(C)c(C(=O)NCCC#N)sc1=O | . | i | -12.7 | .
CC1CCCN(CC(=O)Nc2ccc(S(=O)(=O)N3CCCC3)cc2)C1 (stereo not given) | . | + | -4.0 | -6.1
Cc1nn(-c2ccccc2)c(N2CCCC2)c1/C=N/NC(=O)c1cccc(S(=O)(=O)Nc2ccc(Cl)cc2)c1 | 6.0 | + | -10.9 | -5.7
Cc1cccc(N2CCN(C(=O)c3ccc4c(c3)NC(=O)C(CSCc3cccc(F)c3)N4)CC2C)c1 (stereo not given) | . | + | 2.5 | 7.9
O=C(NCc1ccccc1)c1cc(C2CCCN(S(=O)(=O)c3cccs3)C2)on1 (stereo not given) | . | i | -5.4 | .
O=C(O)CCC1C(=O)NC(=O)CC1c1ccccc1 (stereo not given) | . | i | 0.9 | .
COc1ccc(N(CC(=O)N2CCc3ccccc32)S(=O)(=O)c2c(C)nn(C)c2C)cc1 | 7.7 | i | 0.7 | 8.4
CN1C(=O)N(S(=O)(=O)c2ccc(F)c(F)c2F)C(=O)C1(C)C | -14.1 | + | -3.7 | 2.6
CC(=O)Nc1sc2c(c1C(c1ccccc1Cl)N1CCN(CCO)CC1)CCCC2 (stereo not given) | 4.5 | + | -11.5 | 2.0
CCN(CC(=O)Nc1c(C(=O)OC)[nH]c2ccc(Cl)cc12)c1ccc2c(c1)OCO2 | -4.2 | + | 5.5 | -3.9
Cc1cccc(S(=O)(=O)c2c(N)n(Cc3ccco3)c3nc4ccccc4nc23)c1 | 2.8 | + | 5.5 | 4.8
NC(N)=NN=C1c2ccccc2-c2ccccc21 | . | + | -8.6 | -1.2
Cc1nc(SCC(=O)NCc2ccccc2)c2c(=O)n(C)c(=O)n(C)c2n1 | -5.8 | i | -3.3 | -8.5
CC(NC(=O)Cn1ncc(Cl)c(Cl)c1=O)C12CC3CC(CC(C3)C1)C2 (stereo not given) | 20.6 | ? | 66.2* | 22.5*
COC(=O)c1ccc2nc(-c3ccc(Cl)cc3)c(Cc3ccsc3)n2c1 | . | i | -6.3 | .
SMILES | TLR4-MyD88 BLA | Myeloid diff 2 | NOD2-RIPK2 inh | TLR9-MyD88 block
CCN(CC)c1ccc2cc(-c3nnc(-c4ccccc4)o3)c(=O)oc2c1 | 8.3 | + | 11.9 | 10.2
O=C(CCc1nc2ccccc2c(=O)[nH]1)N1CCN(c2ccc(F)cc2)CC1 | 0.1 | i | 4.5 | -1.2
CC(C)(C)n1nnnc1C(c1ccccc1)N1CCN(C/C=C/c2ccccc2)CC1 (stereo not given) | . | + | -8.4 | .
O=C(O)CCN1C(=O)/C(=C2\C(=O)N(Cc3ccccc3Cl)c3ccccc32)SC1=S | . | + | -9.7 | 8.6
Cc1nc(Nc2ccc(S(=O)(=O)N3CCCCC3C)cc2)c2nnn(Cc3ccccc3)c2n1 (stereo not given) | -5.7 | + | -0.9 | 1.5
CC(C)(C)OC(=O)NCCCCCNC(=O)c1ncn2c1c(=O)[nH]c1ccccc12 | . | i | -4.9 | -11.9
CCC(C)NCCCOc1ccc(C)cc1OC (stereo not given) | 1.6 | i | -3.1 | 0.4
C[C@]12CCC(=O)CC1=CCC1C3CC=C(C#N)[C@@]3(C)CC[C@@]12O (stereo not given in full) | . | + | 1.6 | 0.9
Cn1nc(C(C)(C)C)cc1N1C(=O)CCC1(C)C(=O)Nc1ccc2c(c1)OCCO2 (stereo not given) | . | i | -8.8 | .
CCc1nc2ccc(C(=O)Nc3ccc4c(c3)OCC(=O)N4)cn2c1N(C)C(=O)C1CCCCC1 | . | i | -7.7 | .
CC1CCCN(CCCNC(=O)c2ccc3c(c2)N(Cc2ccc(F)cc2)C(=O)c2ccccc2S3=O)C1 (stereo not given) | . | i | 8.1 | 6.9
CC(Cc1c[nH]c2ccccc12)NC(=O)OCCCl (stereo not given) | 2.2 | + | -6.4 | 8.5
COc1ccc2c(C)cc(SCc3c(C)noc3C)nc2c1 | -0.6 | + | -10.5 | -13.0
CCOc1ccc(CCN2C(=S)N([C@@H](Cc3ccc(O)cc3)CN3CCC[C@@H]3CN3C(=S)NC[C@@H]3CC(C)C)C[C@@H]2Cc2ccc(O)cc2)cc1 | . | + | 1.9 | .
C/C(=N\NC(=O)COc1ccc([N+](=O)[O-])cc1)c1ccco1 | . | i | 4.1 | 9.1
OC[C@@H]1CN(Cc2ccco2)C[C@H](n2cnc3c(Nc4ccccc4)ncnc32)O1 | . | i | -0.1 | .
C#CCOCCOCCOCCNc1nc(N2CCN(C(=O)CCCCCCCCCCNC(=O)[C@H](CCCCN)n3cc(CCO)nn3)CC2)nc(N2CCN(C(=O)CCCCCCCCCCNC(=O)[C@H](CCCN=C(N)N)n3cc(C[C@@H](C)CC)nn3)CC2)n1 | . | i | 20.4 | 21.5*
CCCCCNC(=O)C(c1ccncc1)n1c(=O)c(-c2ccco2)nc2ccccc21 (stereo not given) | . | i | -10.6 | .
NNC(=O)c1ccc(Oc2cc(Cl)cc(Cl)c2)o1 | . | + | 1.2 | -4.9
C[C@@H]1CN([C@H](C)CO)C(=O)c2cc(-c3ccc(C(=O)N(C)C)cc3)cnc2O[C@@H]1CN(C)C(=O)c1cccnc1 | . | i | -2.2 | 2.7
CCN(CC)S(=O)(=O)c1ccc(NC2c3ccccc3C(=O)N2CCN2CCOCC2)cc1 (stereo not given) | 1.9 | + | -18.2 | -3.1
O=C1C2CCCN2C(c2ccccc2)N1c1ccc(Cl)cc1 (stereo not given) | 0.6 | + | -7.6 | -2.3
CC1=Nc2ccccc2/C1=C/c1c(C)[nH]c2ccccc12 | . | + | 1.2 | 0.3
CCN1C(=O)[C@H]2[C@@H](c3ccc(C)cc3)N[C@]3(CCCN(Cc4ccc(Cl)cc4)C3=O)[C@H]2C1=O | . | ? | 1.6 | 6.1
CC(=O)NC(=Cc1ccccc1)C(=O)N1CCCC1C(=O)O (stereo not given) | . | i | -0.8 | 3.4
SMILES | TLR4-MyD88 BLA | Myeloid diff 2 | NOD2-RIPK2 inh | TLR9-MyD88 block
NNC(=O)c1[nH]c2ccc(Br)cc2c1-c1ccccc1 | . | + | 0.8 | 4.4
COC(=O)[C@H]1[C@@H](C)N(Cc2ccccc2)C(=O)N[C@H]1c1cccc(C(F)(F)F)c1 | . | + | 6.5 | -10.7
Cn1c(C(=O)NCCN2CCc3ccccc3C2)cc2c(=O)n(C)c3ccccc3c21 | -7.0 | i | -12.5 | -5.7
CC12CCC=CC1=C(C=O)C1C2CCC2(C)C(O)CCC12 (stereo not given) | . | i | 6.9 | 0.4
CCOc1ccc(N2C(=O)CS/C2=C(\C(Cl)=C(Cl)Cl)[N+](=O)[O-])cc1 | 10.9 | + | 3.1 | -2.8
Cc1cc(N2CCN(C(=O)c3ccco3)CC2)n2nc(-c3cccc(F)c3)cc2n1 | -0.7 | + | -2.5 | 0.1
COc1cc(-c2cc(-c3ccccc3)nc(SCC(=O)Nc3nccs3)c2C#N)cc(OC)c1OC | -4.8 | + | 3.0 | 8.2

Source: PubChem BioAssay
